Measured values: PubChem BioAssay (NCI)
The panel holds about 79,000 compounds, 15% with a hit somewhere; the sample as a whole holds those more often. Active and inactive are the calls of the source. Cut-off read from the data, not from the text of the source: active = growth inhibition above about 70%; inactive = the rest.

Test: NCI Yeast Anticancer Drug Screen. Data for the cln2 rad14 strain (AID 165);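 note: 0% = growth equal to vehicle treated cultures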
Details: S. cerevisiae cln2 rad14 strain, at 50.0 µM, hits give high values
Procedure, shortened: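 Compounds are applied to the cln2 rad14 yeast strain, and growth is then compared with that of vehicle-treated cultures to give inhibition.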
For `CC(C)c1cc(O)c2c(c1O)C1CC3C(C)(C)CCC[C@]23C(=O)O1` (stereo partly specified), the growth inhibition was 88.2% (active).
With `O=C1C(=O)c2cc(Br)cc([N+](=O)[O-])c2-c2ccc(Br)cc21` the growth inhibition was 96.6% (active).
With `NSc1ccccn1` the growth inhibition was 89.7% (active).
For `CCCCCCCCCCCCOC(=O)C[n+]1cccc(C(=O)Nc2ccccc2)c1`, the growth inhibition was 98.9% (active).
In the case of `NC(=S)SCCC(=O)O`, the growth inhibition is reported as 40.1% (inactive).
For `O=C(O)Cc1ccc2c3c(cccc13)CC2`, the growth inhibition was 90.2% (active).

Test: NCI Yeast Anticancer Drug Screen. Data for the bub3 strain (AID 167)
Details: S. cerevisiae bub3 mutant strain, at 5.0 µM (retest, dose inferred, filed as 0.5), hits give high values
Procedure, shortened: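 In this screen, a yeast mutant lacking normal mitotic checkpoint function is challenged with compound. Relative growth versus vehicle gives the inhibition value.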
With `CC(=O)Sc1ccc(Br)cc1` the growth inhibition was 1% (inactive).
In the case of `CC(C)OCc1cccc2ccnc(COC(C)C)c12`, the growth inhibition is reported as -11% (inactive).
For `Nc1ccc2c(c1)C(=O)c1ccccc1-2`, the growth inhibition was 2% (inactive).
In the case of `O=C1Nc2ccc([N+](=O)[O-])c3c([N+](=O)[O-])ccc1c23`, the growth inhibition is reported as 2% (inactive).
With `Cc1ccc(NC(=O)Oc2ccc(C(C)(C)C)cc2Br)cc1NC(=O)Oc1ccc(C(C)(C)C)cc1Br` the growth inhibition was 0% (inactive).
For `O=C1C(Cl)=C(Nc2ccc(S(=O)(=O)O)cc2)C(=O)c2ccccc21`, the growth inhibition was 74% (active).
In the case of `N/C(=N\OC(=O)Nc1ccccc1)c1ccccc1`, the growth inhibition is reported as -3% (inactive).
With `O=C1c2ccccc2C(=O)c2cc(N3C(=O)C=CC3=O)ccc21` the growth inhibition was 97% (active).
In the case of `CCCCN=C(c1ccc(O)cc1)c1ccc(OC)cc1O`, the growth inhibition is reported as -5% (inactive).
For `Cc1ccc(S(=O)(=O)c2cc(O)c(O)c3ccc(Br)cc23)cc1`, the growth inhibition was -4% (inactive).
In the case of `CC(C)(C)NC(=S)N/N=C/c1cc(Cl)cc(Cl)c1O`, the growth inhibition is reported as 97% (active).
For `Oc1ccc2c(c1)OCC1c3ccccc3OC21` (stereo unspecified), the growth inhibition was 37% (inactive).
For `OCCSC(=S)Nc1ccc(Cl)c(Cl)c1`, the growth inhibition was 44% (inactive).
For `CCCC[N-]CC(O)C[NH-].O=C(O)CC(=O)O.[Pt+2]` (stereo unspecified), the growth inhibition was 3% (inactive).
With `N=C(N)c1cccc(-c2ccc(-c3ccccc3)o2)c1` the growth inhibition was 3% (inactive).
For `C#CC(CC(C)C)(CC(C)C)OC(=O)Nc1ccccc1`, the growth inhibition was 3% (inactive).
With `CCCCOc1ccc(-c2c(COC(=O)NC)c(COC(=O)NC)c(C)n2C)cc1` the growth inhibition was 17% (inactive).
With `O=C(Nc1cccc2ccccc12)OCCCCCCl` the growth inhibition was -5% (inactive).
With `C=CCOc1ccc(/C=N/NC(N)=S)cc1` the growth inhibition was 5% (inactive).
In the case of `Fc1ccc2[nH]ccc2c1`, the growth inhibition is reported as 2% (inactive).
In the case of `C=C1C(=O)[C@]23C[C@H]1CC[C@H]2[C@@]12CO[C@@H](O)[C@@H]1C(C)(C)[C@@H](O)C[C@@H]2OC3=O`, the growth inhibition is reported as -5% (inactive).
With `N#Cc1ccc([N+](=O)[O-])cc1C#N` the growth inhibition was -66% (inactive).
For `N=C(N)c1ccc(Oc2ccc(Oc3ccc(C(=N)N)cc3)cc2)cc1`, the growth inhibition was 53% (inactive).
For `CCC=Nc1c(O)cc(-c2ccccc2)n(C)c1=O`, the growth inhibition was 35% (inactive).
In the case of `COc1ccc(CN2CCCN(Cc3ccc(OC)cc3OC)C2c2cc(Cl)ccc2O)c(OC)c1`, the growth inhibition is reported as -1% (inactive).
With `CCN(CC)c1ccc(/C=C2/C[N+](C)(C)C/C(=C/c3ccc(N(CC)CC)cc3)C2=O)cc1` the growth inhibition was -20% (inactive).
In the case of `O=P1(Cc2ccccc2)c2ccccc2-c2ccccc21`, the growth inhibition is reported as -33% (inactive).
For `CN(C)CCCNc1cc(O)c2c(c1O)C(=O)c1ccccc1C2=O`, the growth inhibition was 13% (inactive).
In the case of `CCCCC#CC(=O)OCCCCC`, the growth inhibition is reported as 1% (inactive).
For `CCCCCCN(CCCCCC)CCC(=O)c1ccc2cc(Cl)c3ccccc3c2c1`, the growth inhibition was 5% (inactive).
In the case of `CC(C)C1=C2CCC3(C)C(CCC4C5C6OCC5(CCC6(C)C)CCC43C)C2(C)CC1` (stereo unspecified), the growth inhibition is reported as 10% (inactive).
In the case of `O=C(CC(O)(CC(=O)OCc1ccccc1)C(=O)OCc1ccccc1)OCc1ccccc1`, the growth inhibition is reported as -1% (inactive).
For `CCc1c(C)[nH]c2c([N+](=O)[O-])cccc12`, the growth inhibition was -13% (inactive).
With `CSc1ncc2c(n1)-c1ccccc1OC2NC1CC1` (stereo unspecified) the growth inhibition was 24% (inactive).
With `CC(C)c1cc(O)c2c(c1O)C1CC3C(C)(C)CCC[C@]23C(=O)O1` (stereo partly specified) the growth inhibition was 1% (inactive).
In the case of `O=C1C(=O)c2cc(Br)cc([N+](=O)[O-])c2-c2ccc(Br)cc21`, the growth inhibition is reported as 38% (inactive).
With `NSc1ccccn1` the growth inhibition was 3% (inactive).
In the case of `CCCCCCCCCCCCOC(=O)C[n+]1cccc(C(=O)Nc2ccccc2)c1`, the growth inhibition is reported as 96% (active).
In the case of `NC(=S)SCCC(=O)O`, the growth inhibition is reported as -11% (inactive).
With `O=C(O)Cc1ccc2c3c(cccc13)CC2` the growth inhibition was 16% (inactive).

Same assay, conditions: S. cerevisiae bub3 mutant strain, at 50.0 µM (retest, dose inferred, filed as 5.0), hits give high values
With `CC(=O)Sc1ccc(Br)cc1` the growth inhibition was 68% (inactive).
In the case of `CC(C)OCc1cccc2ccnc(COC(C)C)c12`, the growth inhibition is reported as 91% (active).
In the case of `Nc1ccc2c(c1)C(=O)c1ccccc1-2`, the growth inhibition is reported as 9% (inactive).
For `O=C1Nc2ccc([N+](=O)[O-])c3c([N+](=O)[O-])ccc1c23`, the growth inhibition was 70% (active).
With `Cc1ccc(NC(=O)Oc2ccc(C(C)(C)C)cc2Br)cc1NC(=O)Oc1ccc(C(C)(C)C)cc1Br` the growth inhibition was 28% (inactive).
With `O=C1C(Cl)=C(Nc2ccc(S(=O)(=O)O)cc2)C(=O)c2ccccc21` the growth inhibition was 99% (active).
With `N/C(=N\OC(=O)Nc1ccccc1)c1ccccc1` the growth inhibition was 24% (inactive).
For `O=C1c2ccccc2C(=O)c2cc(N3C(=O)C=CC3=O)ccc21`, the growth inhibition was 97% (active).
In the case of `CCCCN=C(c1ccc(O)cc1)c1ccc(OC)cc1O`, the growth inhibition is reported as 42% (inactive).
With `Cc1ccc(S(=O)(=O)c2cc(O)c(O)c3ccc(Br)cc23)cc1` the growth inhibition was 97% (active).
In the case of `CC(C)(C)NC(=S)N/N=C/c1cc(Cl)cc(Cl)c1O`, the growth inhibition is reported as 98% (active).
With `Oc1ccc2c(c1)OCC1c3ccccc3OC21` (stereo unspecified) the growth inhibition was 89% (active).
With `OCCSC(=S)Nc1ccc(Cl)c(Cl)c1` the growth inhibition was 99% (active).
For `CCCC[N-]CC(O)C[NH-].O=C(O)CC(=O)O.[Pt+2]` (stereo unspecified), the growth inhibition was 4% (inactive).
For `N=C(N)c1cccc(-c2ccc(-c3ccccc3)o2)c1`, the growth inhibition was 71% (active).
With `C#CC(CC(C)C)(CC(C)C)OC(=O)Nc1ccccc1` the growth inhibition was 94% (active).
For `CCCCOc1ccc(-c2c(COC(=O)NC)c(COC(=O)NC)c(C)n2C)cc1`, the growth inhibition was 99% (active).
In the case of `O=C(Nc1cccc2ccccc12)OCCCCCCl`, the growth inhibition is reported as 93% (active).
For `C=CCOc1ccc(/C=N/NC(N)=S)cc1`, the growth inhibition was 91% (active).
For `Fc1ccc2[nH]ccc2c1`, the growth inhibition was 62% (inactive).
In the case of `C=C1C(=O)[C@]23C[C@H]1CC[C@H]2[C@@]12CO[C@@H](O)[C@@H]1C(C)(C)[C@@H](O)C[C@@H]2OC3=O`, the growth inhibition is reported as 95% (active).
In the case of `N#Cc1ccc([N+](=O)[O-])cc1C#N`, the growth inhibition is reported as 98% (active).
For `N=C(N)c1ccc(Oc2ccc(Oc3ccc(C(=N)N)cc3)cc2)cc1`, the growth inhibition was 79% (active).
For `CCC=Nc1c(O)cc(-c2ccccc2)n(C)c1=O`, the growth inhibition was 93% (active).
For `COc1ccc(CN2CCCN(Cc3ccc(OC)cc3OC)C2c2cc(Cl)ccc2O)c(OC)c1`, the growth inhibition was 91% (active).
In the case of `CCN(CC)c1ccc(/C=C2/C[N+](C)(C)C/C(=C/c3ccc(N(CC)CC)cc3)C2=O)cc1`, the growth inhibition is reported as 80% (active).
In the case of `O=P1(Cc2ccccc2)c2ccccc2-c2ccccc21`, the growth inhibition is reported as 99% (active).
In the case of `CN(C)CCCNc1cc(O)c2c(c1O)C(=O)c1ccccc1C2=O`, the growth inhibition is reported as 97% (active).
For `CCCCC#CC(=O)OCCCCC`, the growth inhibition was 3% (inactive).
In the case of `CCCCCCN(CCCCCC)CCC(=O)c1ccc2cc(Cl)c3ccccc3c2c1`, the growth inhibition is reported as 94% (active).
In the case of `CC(C)C1=C2CCC3(C)C(CCC4C5C6OCC5(CCC6(C)C)CCC43C)C2(C)CC1` (stereo unspecified), the growth inhibition is reported as 57% (inactive).
With `O=C(CC(O)(CC(=O)OCc1ccccc1)C(=O)OCc1ccccc1)OCc1ccccc1` the growth inhibition was -34% (inactive).
For `CCc1c(C)[nH]c2c([N+](=O)[O-])cccc12`, the growth inhibition was 3% (inactive).
With `CSc1ncc2c(n1)-c1ccccc1OC2NC1CC1` (stereo unspecified) the growth inhibition was 28% (inactive).
With `CC(C)c1cc(O)c2c(c1O)C1CC3C(C)(C)CCC[C@]23C(=O)O1` (stereo partly specified) the growth inhibition was 64% (inactive).
With `O=C1C(=O)c2cc(Br)cc([N+](=O)[O-])c2-c2ccc(Br)cc21` the growth inhibition was 94% (active).
For `NSc1ccccn1`, the growth inhibition was 92% (active).
In the case of `CCCCCCCCCCCCOC(=O)C[n+]1cccc(C(=O)Nc2ccccc2)c1`, the growth inhibition is reported as 98% (active).
In the case of `NC(=S)SCCC(=O)O`, the growth inhibition is reported as -19% (inactive).
For `O=C(O)Cc1ccc2c3c(cccc13)CC2`, the growth inhibition was 86% (active).
